From PubChem BioAssay (NCI)
The panel holds about 79,000 compounds, 15% with a hit somewhere; the sample as a whole holds those more often. Rule as the data show it: active = growth inhibition above about 70%; inactive = the rest.

What was measured:
[1] = NCI Yeast Anticancer Drug Screen. Data for the rad50 strain (AID 155);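 also: 0% = growth of vehicle-only cultures of the same strain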; details: S. cerevisiae rad50 strain growth inhibition; at 50.0 µM; stronger effect = higher value
In short: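 Vehicle-treated cultures provide the reference for the growth inhibition reported for compound-exposed, repair-deficient yeast.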

[2] = NCI Yeast Anticancer Drug Screen. Data for the mec2-1 strain (AID 157); details: S. cerevisiae mec2-1 strain, at 50.0 µM, stronger effect = higher value
In short: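 Yeast mec2-1 mutant treated with compound. Readout: growth inhibition vs vehicle controls.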

[3] = NCI Yeast Anticancer Drug Screen. Data for the sgs1 mgt1 strain (AID 161);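 also: 0% = growth of cultures given vehicle only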; details: S. cerevisiae sgs1 mgt1 strain, at 50.0 µM, stronger effect = higher value
In short: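 Inhibition of yeast growth, normalised to vehicle-treated controls, is reported for a strain bearing genetic alterations in DNA damage repair.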

[4] = NCI Yeast Anticancer Drug Screen. Data for the cln2 rad14 strain (AID 165);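 also: 0% = growth equal to vehicle treated cultures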; details: S. cerevisiae cln2 rad14 strain, at 50.0 µM, stronger effect = higher value
In short: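 cln2 rad14 yeast strain; compound exposure; growth inhibition read vs vehicle controls.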

[5] = NCI Yeast Anticancer Drug Screen. Data for the bub3 strain (AID 167); details: S. cerevisiae bub3 mutant strain, at 50.0 µM, stronger effect = higher value
In short: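 Mutant yeast screening strain plus compound; vehicle-treated cultures serve as the 0% inhibition reference.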

[6] = NCI Yeast Anticancer Drug Screen. Data for the mlh1 rad18 strain (AID 175); details: S. cerevisiae mlh1 rad18 strain growth inhibition; at 50.0 µM; stronger effect = higher value
In short: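 Yeast w/ defined DNA-repair lesions; compound exposure; growth vs vehicle controls → % inhibition.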

Measured: growth inhibition

CCOC(=O)c1c(Br)c2c3ccccc3c3ccccc3n2c1C
inactive: [1] 1.7% | [2] -4.9% | [3] -3.75% | [4] -11.8% | [5] 1.8% | [6] 7.25%

O=S(Cc1cnc2ccccc2c1)c1nc2ccccc2nc1-c1cccs1 (stereo not given)
inactive: [1] -10.2% | [2] -28.8% | [3] -20.7% | [4] -11% | [5] -8.4% | [6] -11.7%

CC(C)(C)n1c(=O)[nH]c(=O)n1C(C)(C)C
inactive: [1] 5.75% | [2] -18.4% | [3] -21.9% | [4] 1.9% | [5] -32.8% | [6] -22.2%

Nc1ccc2cc(S(=O)(=O)O)cc(O)c2c1
inactive: [1] 28.8% | [2] -4.55% | [3] -34.5% | [4] -85.8% | [5] 6.85% | [6] 15.2%

COc1ccc2[nH]c(C)cc2c1CN
inactive: [1] -0.65% | [2] -14.3% | [3] 15.1% | [4] -24.9% | [5] -20.2% | [6] 26.4%

CCOc1ccc(N=C=S)cc1
inactive: [1] 29.9% | [2] -3.05% | [3] 18% | [4] 22.3% | [5] 18.9% | [6] 49%

CC(C)CCC[C@@H](C)[C@H]1CC[C@H]2[C@@H]3CC[C@H]4N(C)[C@@H](Cc5ccccc5)CC[C@]4(C)[C@H]3CC[C@]12C
inactive: [1] 21.8% | [2] 27.6% | [3] 32.5% | [4] 24.7% | [5] 15.4% | [6] -0.05%

CCOC1OCCCC1C(OCC)C(C)C (stereo not given)
inactive: [1] 39% | [2] 14.7% | [3] 19.4% | [4] 9.35% | [5] -0.7% | [6] 12.4%

CCOC(=O)c1c[nH]c(C(=O)OCC)c1C
inactive: [1] 14.4% | [2] 6.6% | [3] 4.2% | [4] -59.9% | [5] -4.5% | [6] 14.2%

Clc1ccc(C2ON=C(c3ccccc3)N2C23CC4CC(CC(C4)C2)C3)cc1 (stereo not given)
inactive: [1] -23.2% | [2] -27% | [3] -24.1% | [4] -0.3% | [5] -11.9% | [6] -0.75%

Cc1ccc(C)c(N=C2NC(=O)C(CC(=O)Nc3ccc(Cl)cc3Cl)S2)c1 (stereo not given)
inactive: [1] -7.5% | [2] 2.75% | [3] -9.65% | [4] 24.7% | [5] -10.9% | [6] -32.6%

O=C(Cl)c1cc(I)c(I)c(I)c1
inactive: [1] 41% | [2] 47.3% | [3] 54.3% | [4] 37.2% | [5] 53.2% | [6] 40%

NCCSCc1ccccc1Cl
inactive: [1] -10.3% | [2] -27.2% | [3] -50.9% | [4] -33.5% | [5] -23.6% | [6] -0.4%

NC(=O)N/N=C/c1ccccc1N
inactive: [1] 5.85% | [2] -6.75% | [3] 0.95% | [4] -22.1% | [5] -8.65% | [6] -2.7%

Cc1ccc2ccccc2c1[N+](=O)[O-]
inactive: [1] 43.5% | [2] 5% | [3] 37.3% | [4] 17.1% | [5] 21.6% | [6] 36.5%

CSc1nc(Cl)nc2c1nc(SC)n2-c1ccccc1
inactive: [1] -8.4% | [2] 7.95% | [3] -0.45% | [4] -8.95% | [5] 16.5% | [6] -15%

C=C1C(=O)OC2/C=C(\C)C(O)C/C=C(/C)C(OC(=O)/C(C)=C\C)C(O)C12 (stereo not given)
inactive: [1] 13.9% | [2] -17.8% | [3] 7.2% | [4] 5.6% | [5] -12.8% | [6] 11.8%

Cc1nn(C(N)=S)c(C)c1N=Nc1ccc(Cl)cc1
inactive: [1] 9.6% | [2] -0.25% | [3] 10.8% | [4] -62.8% | [5] -8.35% | [6] 19.9%

O=c1[nH]c2cc([N+](=O)[O-])ccc2nc1/C=C(\O)c1ccc(Cl)cc1
inactive: [1] -23.2% | [2] -22.8% | [3] -20.1% | [4] -9.15% | [5] -12.2% | [6] -36.7%

OC1COc2c3ccccc3nn2C1 (stereo not given)
inactive: [1] -1.35% | [2] 2.85% | [3] 21.7% | [4] 14.5% | [5] 7.8% | [6] 30.1%

CC(CCOS(C)(=O)=O)OS(C)(=O)=O (stereo not given)
inactive: [1] 8.25% | [2] -5.2% | [3] 1.25% | [4] -3.25% | [5] 8.95% | [6] -7.6%

CCSc1nc(Cl)nc2c1cnn2C
inactive: [1] 7.95% | [2] -2.15% | [3] 8.05% | [4] 4.1% | [5] 24.9% | [6] 5.4%

Cc1cccc(NC(=O)NC(O)C(Cl)(Cl)Cl)c1 (stereo not given)
inactive: [1] 1.65% | [2] -3.35% | [3] -6.25% | [4] -43% | [5] -16.6% | [6] 0.95%

CC1(C)CO/C(=C/C(=O)c2ccccc2)N1C(=O)c1ccccc1
inactive: [1] -4.6% | [2] 11.7% | [3] -6.15% | [4] 1.55% | [5] 4% | [6] -0.45%

CC1CN=C(Nc2ccc(S(N)(=O)=O)cc2)S1 (stereo not given)
inactive: [1] -21.2% | [2] -18.6% | [3] -58.1% | [4] -11.4% | [5] -2.25% | [6] -43%

C=C(CN(C)C)C1(c2ccccc2)CC2(CCCC2)C(=O)O1 (stereo not given)
inactive: [1] 24.2% | [2] 12% | [3] 13.3% | [4] -4.75% | [5] 11.9% | [6] 25.5%

COc1ccc(C2OC3=Nc4ccccc4NC3C2=O)cc1OC (stereo not given)
inactive: [1] 11% | [2] 16.3% | [3] 20.7% | [4] 5.25% | [5] 15.3% | [6] 16.4%

CC(C)N(CCC#N)C(=S)Nc1cccc2ccccc12
inactive: [1] 17.1% | [2] 10.1% | [3] 19.6% | [4] 14.9% | [5] 12.2% | [6] -8.2%

CCc1ccccc1NC(=O)C(=O)C(C(=O)c1ccc(OC)cc1)c1ccc(OC)cc1 (stereo not given)
inactive: [1] 19% | [2] 11.9% | [3] 5.4% | [4] 16.4% | [5] 4.45% | [6] 9.05%

COC(=O)c1nc(N)nc(C(=O)OC)c1C(=O)c1ccc([N+](=O)[O-])cc1
inactive: [1] -20.9% | [2] -23.6% | [3] -37% | [4] -22% | [5] -44.8% | [6] -41%

COc1ccc(C(O)C2c3c(cc4c(c3OC)OCO4)CCN2C)c(CO)c1OC (stereo not given)
inactive: [1] 14.4% | [2] 12.8% | [3] 17.6% | [4] 37.5% | [5] 17.9% | [6] 7.45%

CCN(CC)c1ccc2c(c1)C(O)c1ccccc1-2 (stereo not given)
inactive: [1] -3.75% | [2] -20.4% | [3] -5.7% | [4] -12.4% | [5] 14.4% | [6] 17.6%

O=C(O)c1cccc(C(=O)c2ccccc2)c1
inactive: [1] 5.55% | [2] 6.15% | [3] 20.4% | [4] 4.4% | [5] -11.7% | [6] 0.7%

COc1cc(O)c2c(=O)c(OC)c(-c3ccc4c(c3)OCO4)oc2c1
inactive: [1] 4.6% | [2] 6.2% | [3] -9.85% | [4] 2.35% | [5] -24.2% | [6] -44.4%

CC(=O)C(=CC=C(c1ccc(N(C)C)cc1)c1ccc(N(C)C)cc1)C(C)=O
inactive: [1] -45.3% | [2] -8.55% | [3] 9.5% | [4] -14.8% | [5] 12.7% | [6] -13.6%

NC12CC3CC(C1)CC(C(=O)O)(C3)C2
inactive: [1] 1.65% | [2] 3.05% | [3] -2.75% | [4] 3.45% | [5] 6.7% | [6] -7.1%

CCOC(=O)C(Cc1cc(C)c(O)c(I)c1)NC(C)=O (stereo not given)
inactive: [1] -18.4% | [2] -1.1% | [3] -11.2% | [4] 4.2% | [5] 5.85% | [6] -5.85%

CCC1COC(Nc2cccc3c2CCCC3)=N1 (stereo not given)
inactive: [1] -0.05% | [2] -6.7% | [3] -8.75% | [4] -30.4% | [5] 17.7% | [6] 4.55%

S=c1[nH]c2ccccc2nc1NCc1ccccc1
inactive: [1] -1.55% | [2] 2.75% | [3] 2.15% | [4] -19.8% | [5] 10.1% | [6] 2.3%

CC(O)CNCC(C)(C)N (stereo not given)
inactive: [1] -4.6% | [2] -4.65% | [3] -4.8% | [4] -7.5% | [5] 3.15% | [6] -1.95%
